Bioassay records as filed in PubChem BioAssay.
TIM10 inh – growth inhibitors of isogenic TIM10 control yeast, primary screen, counter-screen for tim10-1 yeast inhibitor project, luminescence, uHTS. S. cerevisiae TIM10 strain growth, BacTiter-Glo luminescence, 24 h. inhibition, % at 10 µM. hit rate 1.4% among 330,000;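 active = inhibition of 40% or more at the single tested concentration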;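 also: wild-type TIM10 isogenic control strain grown at permissive 25 °C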
tim10-1 inh – growth inhibitors of tim10-1 mutant yeast, primary screen, luminescence, uHTS; AID 463190, 2010; hit rate 2.2% among 330,000; S. cerevisiae tim10-1 ts strain growth, BacTiter-Glo, 24 h; inhibition, % at 20 µM;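 active = inhibition of at least 40%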;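 also: mutant grown at 25 °C; 0% = DMSO wells with yeast and 100% = wells holding no yeast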
Mot1-301 SUMO – yeast Mot1-301 growth rescue at high temperature, primary screen, SUMOylation pathway inhibitor project, S. cerevisiae, ATP luminescence, 38.5C; growth rescue, % at 18.8 µM; hit rate 1% among 320,000; S. cerevisiae Mot1-301 growth rescue; percent above DMSO median, 100 means doubled;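 active = every valid replicate shows activation above 250% relative to neutral control wells; inactive = the rest, any valid replicate at or below 250%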;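 also: OY570 slx delta 5 strain wells were the positive control but not used for scaling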
PfHsp90 set2 – growth inhibition of PfHsp90-expressing yeast, primary screen, antimalarial PfHsp90 inhibitor project, S. cerevisiae, BacTiter-Glo luminescence, single point, set 2 | BacTiter-Glo ATP, 48 h; yeast lacking PDR1 and PDR3 efflux regulators | inhibition, % at 9.4 µM | AID 504621, 2011 | hit rate 0.32% among 310,000;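 active = every replicate shows inhibition above about 80%, whatever the replicate mean, limit read from the data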;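 also: 0% = DMSO neutral controls and 100% = 20 µM radicicol positive controls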
tim23-1 inh – growth inhibitors of tim23-1 mutant yeast, primary screen, luminescence, uHTS | S. cerevisiae tim23-1 growth, BacTiter-Glo luminescence, 24 h | inhibition, % at 20 µM | hit rate 1.3% among 330,000;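 active = growth inhibition of the mutant yeast at or above 50%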;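 also: temperature-sensitive mutant grown at 25 °C; plate controls were DMSO-treated mutant yeast for no effect and medium wells lacking yeast for full effect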
tim23-1 conf – tim23-1 mutant yeast growth inhibitors, confirmation, luminescence, single concentration; S. cerevisiae tim23-1 growth, BacTiter-Glo luminescence, 24 h; shares compounds with tim23-1 inh; inhibition, % at 20 µM; hit rate 83% among 4,400; AID 463218, 2010;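 active = inhibition above about 39% in either of two replicate wells at 20 µM, limit read from the data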;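 also: temperature-sensitive tim23-1 mutant grown at 25 °C; 0% = DMSO wells with yeast and 100% = medium wells without yeast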
Active calls of the source: *; . = no result shown. Shown are actives, neighbours in structure and some others; about 4.4% of the full set was active somewhere.

SMILES	TIM10 inh	tim10-1 inh	Mot1-301 SUMO	PfHsp90 set2	tim23-1 inh	tim23-1 conf
COc1ccccc1N1CCN(C(=O)c2ccc(-c3ccc(Cl)cc3)o2)CC1	36.3	36.9	40.8	.	51.7*	48.0*
Cc1ccc(Nc2nc(-c3sc(N)nc3C)cs2)cc1	32.7	33.2	111.3	-5.0	65.4*	62.6*
C=Cc1cccc(NC(=O)c2ccc(NC(=O)c3ccco3)cc2)c1	-9.9	-19.0	5.2	5.7	51.2*	37.5*
O=C(Nc1ccc(-c2nc3ccccc3[nH]2)cc1)C1CCCO1 (stereo unspecified)	19.7	22.0	-34.7	61.9	52.9*	40.8*
Oc1ccccc1-c1cc(-c2ccc3c(c2)OCCO3)n[nH]1	31.1	30.9	-4.7	46.9	65.8*	-2.1
CC(C)C[C@H]1CN=C(Nc2ccccc2)N1CCCC1CCCC1	5.3	8.1	-14.8	31.2	8.8	.
CNC(=S)N/N=C/c1cc(Br)cc(Br)c1O	35.5	24.6	100.0	23.7	58.4*	53.9*
Cc1ccc(S(=O)(=O)N2CCC(N3CCC(C)CC3)CC2)cc1	-6.5	5.4	190.2	2.7	4.8	.
CC(=O)c1cccc(OCC(=O)NC2CCCCCC2)c1	10.3	9.8	.	16.1	17.2	.
COc1ccc(NC(=O)c2nn(C34CC5CC(CC(C5)C3)C4)cc2[N+](=O)[O-])cc1	18.2	4.8	71.3	6.3	19.0	.
CC1(C)CC(=O)C=C(c2ccc3[nH]ccc3c2)C1	6.4	33.4	-9.4	-14.9	54.1*	34.8
c1csc(CNc2ncnc3ccc(-c4ccc5c(c4)OCCO5)cc23)c1	37.5	30.2	167.2	12.6	56.7*	44.5*
Cc1c(CCOC(=O)C23CC4CC(CC(C)(C4)C2)C3)sc[n+]1CC(=O)c1ccccc1	17.6	5.1	-7.3	-28.4	62.1*	17.6
Cc1ccc(C)c(NC(=S)NNC(=O)c2csc3c2CCCC3)c1	14.8	36.9	.	-1.9	18.8	.
Cc1[nH]c2ccc(C(=O)NCc3ccccn3)cc2c1C	-10.6	-1.4	-10.0	0.4	-0.7	.
COC(=O)c1ccc(NC(=S)N2CCN(Cc3ccccc3Cl)CC2)cc1	13.8	-15.9	42.0	-15.8	29.6	.
CCOC(=O)c1c(C)[nH]c(C=Nc2ccccc2)c1O	-0.8	-1.0	.	.	8.4	.
O=C(/C=C/c1ccccc1Cl)NCc1ccccc1	1.2	15.3	3.3	1.3	10.7	.
COc1ccc(-n2c(/C=C3\C(=O)N(C)c4ccccc43)nc3ccccc3c2=O)cc1	11.7	24.3	-8.3	-14.6	33.2	.
NS(=O)(=O)c1ccc(N2N=C(c3ccccc3)CC2c2cccc(Br)c2)cc1 (stereo unspecified)	13.1	34.9	.	18.7	52.2*	33.2
Cc1nnc(SCC(=O)Nc2nsc(-c3ccc(C(C)(C)C)cc3)n2)s1	17.8	39.4	12.2	.	51.5*	41.2*
CCOc1ccc(C(=O)Nc2ccc(N3CCN(C(C)=O)CC3)cc2)cc1[N+](=O)[O-]	12.0	10.3	36.8	9.1	16.8	.
Cc1cc(O)c(C(=O)Cc2csc(C)n2)c(O)c1	2.2	-5.1	95.8	-7.6	21.0	.
COc1cc2cncc(Cc3ccc(Cl)cc3)c2cc1OC	-2.9	15.3	-11.9	-4.8	57.2*	49.0*
CCOC(=O)C1CCN(c2cc3c(cc2NC(=O)c2ccc(F)cc2)n(C)c(=O)n3C)CC1	15.6	20.4	-3.2	8.6	13.2	.
SMILES	TIM10 inh	tim10-1 inh	Mot1-301 SUMO	PfHsp90 set2	tim23-1 inh	tim23-1 conf
CCCOc1ccc(/C=c2\sc3ncnn3c2=O)cc1	18.9	32.2	77.4	23.1	47.1	.
Nc1ccc2nc(SCc3cccc(F)c3)sc2c1	25.0	-21.5	241.5	-21.1	56.7*	45.8*
CCNC(=S)Nc1ccc(Oc2ccccc2)cc1	27.9	33.2	.	5.3	14.3	.
Cc1ccc2[nH]c3c(c2c1)CN(C(=O)CN1CCN(c2cccc(C)c2C)CC1)CC3	28.5	10.9	232.1	23.8	60.1*	39.0
O=C(c1cc(-c2ccccc2Cl)nc2ccccc12)N1CCN(c2ccccn2)CC1	24.4	17.5	64.2	.	54.3*	44.1*
Clc1cccc(-c2cc3nc4c(c(NCc5ccco5)n3n2)CCCC4)c1	32.7	19.0	747.8	18.7	52.3*	59.0*
CCOC(=O)c1ccc2ncc(C(=O)OCC)c(NCCN3CCOCC3)c2c1	0.7	-2.0	3.6	-12.1	22.9	.
Cc1ccc(C(=O)C(C)OC(=O)c2cc3cc([N+](=O)[O-])ccc3oc2=O)cc1 (stereo unspecified)	1.6	-17.9	6.3	20.8	72.1*	55.0*
CCCCNc1c(-c2ccc(OC)c(Sc3ccc(OC)cc3)c2)nc2cnccn12	-3.4	6.4	-15.5	21.8	25.6	.
CC(C)C(NC(=O)c1ccccc1)C(=O)OCn1nnc2ccccc2c1=O (stereo unspecified)	9.9	16.1	-8.3	-5.2	24.5	.
O=C1NC(=S)SC1=C1CCCCCC1	3.0	23.6	.	-20.1	50.3*	69.3*
Cc1ccc2occ(/C=N/NC(=O)c3ccc(O)cc3)c(=O)c2c1	-3.3	14.5	-55.4	.	43.0	.
CSC(=NS(=O)(=O)c1ccc(N)cc1)NS(=O)(=O)c1cccs1	.	.	.	-12.9	.	.
CCOc1ccc(N2CC(C(=O)N3CCCCCC3)CC2=O)cc1 (stereo unspecified)	4.9	-12.6	138.3	2.0	7.7	.
C=CCN(c1ccccc1)S(=O)(=O)c1cccc(C(=O)NNC(=O)c2ccncc2)c1	-4.4	-1.9	15.9	12.8	2.7	.
CCOC(=O)Cn1c(=O)oc2cc(S(=O)(=O)NCCC(C)C)ccc21	4.0	16.3	8.9	3.1	1.2	.
Cn1nc(-c2ccccc2F)c2cc(C(=O)Nc3ccc4c(c3)OCCO4)sc21	27.1	38.1	1.7	-3.2	54.4*	55.2*
O=[N+]([O-])c1ccc(O)c2ncccc12	-1.1	20.5	108.9	109.2*	62.2*	34.8
O=C(NCc1ccccc1)C1COc2ccccc2O1 (stereo unspecified)	2.0	5.9	-12.2	15.6	6.5	.
CCN1CCC2(CC1)N=C(c1ccc(F)cc1)C(=S)N2C(=O)c1ccc(C(C)(C)C)cc1	12.6	8.3	2.7	-22.8	52.8*	-12.8
Cc1ccc(-c2cc(-c3ccccc3)nc(N(C)N)n2)cc1	31.9	35.3	24.4	23.8	56.0*	53.2*
COC(=O)c1ccc(/C=C(\C#N)c2nc3ccccc3s2)cc1	26.1	1.5	-1.6	-6.5	5.0	.
CCN(CC(=O)Nc1c(F)cccc1F)C(=O)CNC(=O)c1ccc(Br)o1	2.5	11.5	9.3	-8.1	10.5	.
